Assay results reported in the supplement of paper PMC10849652.
Targets with a hit are over-represented here; the source holds about 7,900 in all. About 0.6% of all pairs of compound and target were hits.

Assays:
Assay in all cases: log2 fold change, soluble protein after heating vs DMSO (PISA); higher = thermal stabilisation; K562 cells, 10 uM, 30 min; active = over 0.2 and 3.5 SD of the protein, either way, in both replicates (recomputed)
[1] = compound: CC[C@@H]1C(=O)N(C)c2cnc(Nc3ccc(C(=O)NC4CCN(C)CC4)cc3OC)nc2N1C1CCCC1
Summary of the method: (§1)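 K562 cells at 2×10^6 cells/mL were given 10 μM compound for 30 min. Aliquots then went through 3 min of heating across 48°C-58°C, were pooled, and were extracted in PBS with 0.5% NP-40 at 4°C, and the supernatant after 21,000xg for 90 min was quantified by TMTpro 16plex LC-MS/MS with channel sums equalised. Thermal stability relative to control samples, from duplicates, is given as log2 fold change.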

volasertib = compound: CC[C@@H]1C(=O)N(C)c2cnc(Nc3ccc(C(=O)N[C@H]4CC[C@H](N5CCN(CC6CC6)CC5)CC4)cc3OC)nc2N1C(C)C [volasertib]
Summary of the method: as §1

[2] = compound: CC[C@H](C)N1C=C(C2=C(C=C(C=C21)C3=CN=C(C=C3)N4CCNCC4)C(=O)NCC5=C(C=C(NC5=O)C)C)C
Summary of the method: as §1

epoxomicin = compound: CC[C@H](C)[C@@H](C(=O)N[C@@H]([C@@H](C)O)C(=O)N[C@@H](CC(C)C)C(=O)[C@]1(CO1)C)NC(=O)[C@H]([C@@H](C)CC)N(C)C(=O)C [epoxomicin]
Summary of the method: as §1

[3] = compound: CCn1c(C(=O)N(C2CC2)C2CC2)cc2c3c(ncn3C)c(Nc3cc(C)n(C)n3)nc21
Summary of the method: as §1

[4] = compound: CCn1cc(-c2ccnc3[nH]c(-c4cccc(CN(C)C)c4)cc23)c(-c2ccc(NC(=O)N(C)C)cc2)n1
Summary of the method: as §1

[5] = compound: CN(C)CC(=O)Nc1ccc2[nH]c(=O)c3ccccc3c2c1
Summary of the method: as §1

rosiglitazone = compound: CN(CCOC1=CC=C(C=C1)C[C@H]2C(=O)NC(=O)S2)C3=CC=CC=N3 (racemic) [rosiglitazone]
Summary of the method: as §1

[6] = compound: CN1CCC(CNc2ccc3ncc(-c4cccc(OC(F)(F)F)c4)n3n2)CC1
Summary of the method: as §1

[7] = compound: CN1C2=C(C3=C1C(=O)N(N=C3)CC4=CC(=CC=C4)N)SC(=C2)S(=O)C
Summary of the method: as §1

Measured: log2 fold change

MCM10 (UniProt Q7L590)
inactive: [1] -0.074 | volasertib 0 | [2] -0.034 | epoxomicin 0.148 | [3] 0.069 | [4] -0.037 | [5] -0.023 | rosiglitazone -0.164 | [6] 0.096

MED25 isoform 3 (UniProt Q71SY5)
inactive: [1] 0.057 | volasertib -0.051 | [2] 0.027 | [3] -0.076 | [4] -0.203 | [5] 0.096 | rosiglitazone 0.018 | [7] -0.155 | [6] -0.043

MAPK14 (UniProt Q16539)
Sequence of UniProt Q16539 (Q16539 whole entry, looked up): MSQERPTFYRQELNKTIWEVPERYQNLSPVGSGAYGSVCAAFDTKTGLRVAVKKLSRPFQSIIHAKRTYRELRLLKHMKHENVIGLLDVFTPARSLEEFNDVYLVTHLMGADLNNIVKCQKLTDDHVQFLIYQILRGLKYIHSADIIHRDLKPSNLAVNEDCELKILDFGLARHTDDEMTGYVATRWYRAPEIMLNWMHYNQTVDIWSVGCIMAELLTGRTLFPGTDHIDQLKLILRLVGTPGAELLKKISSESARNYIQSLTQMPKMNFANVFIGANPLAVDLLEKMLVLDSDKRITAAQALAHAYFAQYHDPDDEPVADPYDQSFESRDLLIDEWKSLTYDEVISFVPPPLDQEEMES
inactive: [1] -0.065 | volasertib -0.516 | [2] -0.067 | [3] 0.088 | [4] 0.03 | [5] 0.052 | rosiglitazone 0.067 | [7] -0.231 | [6] -0.03

ILF3 (UniProt Q12906)
Sequence of UniProt Q12906 (Q12906 whole entry, looked up): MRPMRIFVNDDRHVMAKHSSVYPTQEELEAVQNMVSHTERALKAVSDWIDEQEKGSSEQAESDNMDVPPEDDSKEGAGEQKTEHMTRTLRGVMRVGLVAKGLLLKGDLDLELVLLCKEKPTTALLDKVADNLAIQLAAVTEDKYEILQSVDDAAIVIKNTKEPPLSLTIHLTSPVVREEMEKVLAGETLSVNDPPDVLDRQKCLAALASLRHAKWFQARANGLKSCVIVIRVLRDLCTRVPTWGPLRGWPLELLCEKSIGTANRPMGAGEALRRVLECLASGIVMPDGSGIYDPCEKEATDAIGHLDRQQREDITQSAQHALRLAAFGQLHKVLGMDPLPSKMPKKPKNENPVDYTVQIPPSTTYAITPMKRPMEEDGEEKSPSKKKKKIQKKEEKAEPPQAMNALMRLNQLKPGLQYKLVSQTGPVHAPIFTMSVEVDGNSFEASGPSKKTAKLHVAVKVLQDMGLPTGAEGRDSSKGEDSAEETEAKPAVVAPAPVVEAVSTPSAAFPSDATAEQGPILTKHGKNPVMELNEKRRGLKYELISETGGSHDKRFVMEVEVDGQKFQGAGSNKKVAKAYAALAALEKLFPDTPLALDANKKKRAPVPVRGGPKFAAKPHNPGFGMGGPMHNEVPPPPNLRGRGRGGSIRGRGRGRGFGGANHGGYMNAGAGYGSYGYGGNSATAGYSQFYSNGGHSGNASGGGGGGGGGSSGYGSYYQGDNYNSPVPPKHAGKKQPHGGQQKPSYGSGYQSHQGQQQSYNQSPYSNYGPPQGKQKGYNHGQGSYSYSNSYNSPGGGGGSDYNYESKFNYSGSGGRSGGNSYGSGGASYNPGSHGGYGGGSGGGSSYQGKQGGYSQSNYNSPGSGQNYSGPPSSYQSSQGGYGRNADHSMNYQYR
inactive: [1] 0.222 | [2] 0.144 | epoxomicin 0.004 | rosiglitazone -0.082

MASTL (UniProt Q96GX5)
Sequence of UniProt Q96GX5 (Q96GX5 whole entry, looked up): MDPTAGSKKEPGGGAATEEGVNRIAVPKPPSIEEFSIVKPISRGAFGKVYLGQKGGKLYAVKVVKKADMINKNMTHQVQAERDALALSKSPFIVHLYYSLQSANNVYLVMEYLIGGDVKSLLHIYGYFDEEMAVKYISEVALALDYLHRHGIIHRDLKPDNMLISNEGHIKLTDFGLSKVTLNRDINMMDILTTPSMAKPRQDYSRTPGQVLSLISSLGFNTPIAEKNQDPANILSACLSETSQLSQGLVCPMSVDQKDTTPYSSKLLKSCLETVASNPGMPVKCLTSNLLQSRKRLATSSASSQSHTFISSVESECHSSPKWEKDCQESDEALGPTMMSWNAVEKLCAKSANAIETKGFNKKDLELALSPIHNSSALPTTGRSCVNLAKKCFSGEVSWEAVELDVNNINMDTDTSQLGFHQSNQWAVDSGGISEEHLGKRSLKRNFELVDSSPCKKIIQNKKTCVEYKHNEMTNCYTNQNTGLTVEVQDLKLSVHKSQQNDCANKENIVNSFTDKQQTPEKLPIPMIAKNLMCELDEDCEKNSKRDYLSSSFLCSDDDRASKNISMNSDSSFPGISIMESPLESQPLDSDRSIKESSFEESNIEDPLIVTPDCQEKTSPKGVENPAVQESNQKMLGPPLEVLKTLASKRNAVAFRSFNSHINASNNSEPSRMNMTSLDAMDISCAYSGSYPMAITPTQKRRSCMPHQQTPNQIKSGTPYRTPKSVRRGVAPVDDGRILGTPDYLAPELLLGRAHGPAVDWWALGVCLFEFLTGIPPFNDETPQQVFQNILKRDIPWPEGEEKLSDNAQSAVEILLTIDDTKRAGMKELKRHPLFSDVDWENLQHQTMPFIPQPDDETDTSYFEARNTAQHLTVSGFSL
inactive: [1] -0.02 | [2] 0.045 | epoxomicin 0.113 | [3] -0.048 | [5] -0.143 | rosiglitazone -0.006 | [7] 0.081

ITM2B (UniProt Q9Y287)
inactive: [1] -0.022 | volasertib 0.182 | [2] -0.112 | epoxomicin 0.028 | [3] 0.001 | [5] -0.036 | rosiglitazone 0.057 | [7] -0.197

MAGEA8 (UniProt P43361)
inactive: [1] -0.096 | volasertib -0.386 | [2] -0.075 | [3] -0.063 | [4] 0.252 | [5] -0.003 | rosiglitazone 0.036 | [7] 0.038 | [6] -0.07

MED12 isoform 2 (UniProt Q93074)
inactive: [1] -0.055 | volasertib -0.211 | [2] 0.091 | epoxomicin -0.17 | [3] 0.083 | [4] 0.086 | rosiglitazone 0.074 | [7] 0.154 | [6] -0.071

ILRUN (UniProt Q9H6K1)
active: volasertib -0.429
inactive: [1] -0.079 | [2] 0.024 | epoxomicin 0.042 | [3] -0.013 | [5] 0.016 | rosiglitazone -0.019 | [7] -0.09

MAP4 isoform 5 (UniProt P27816)
inactive: [1] -0.001 | volasertib -0.046 | [2] -0.258 | epoxomicin 0.134 | [3] -0.03 | rosiglitazone 0.008

KMT2C isoform 3 (UniProt Q8NEZ4)
inactive: [2] -0.02 | epoxomicin -0.004 | [3] 0.009 | [4] 0.031 | [5] 0 | rosiglitazone 0.009 | [7] 0.026
active: [1] -0.908 | [6] -0.337

KCNK5 (UniProt O95279)
inactive: [1] -0.042 | volasertib -0.174 | epoxomicin 0.046 | [3] 0.004 | [4] 0.047 | rosiglitazone 0.179 | [7] 0.223 | [6] -0.073

ING5 (UniProt Q8WYH8)
inactive: [3] -0.046
active: [1] -0.561 | volasertib -1.47

MAML1 (UniProt Q92585)
inactive: epoxomicin 0.059 | [3] -0.092 | [5] -0.055

ITM2C (UniProt Q9NQX7)
inactive: volasertib -0.312 | [2] 0.049 | epoxomicin -0.149 | [3] -0.096 | [4] -0.104 | [5] -0.046 | rosiglitazone 0.069 | [7] 0.125 | [6] 0.218

INTS5 (UniProt Q6P9B9)
inactive: volasertib -0.152 | [2] 0.049 | epoxomicin 0.052 | [3] -0.046 | [5] -0.003 | rosiglitazone 0.212 | [7] -0.133

KMT5A (UniProt Q9NQR1)
inactive: [4] 0.091 | [6] -0.2

LGALS8 isoform 2 (UniProt O00214)
inactive: [1] 0.19 | epoxomicin -0.05 | [3] -0.029 | [4] -0.121 | [5] 0.067 | rosiglitazone -0.263 | [7] 0.328
active: [6] 0.93

MAP3K20 isoform 2 (UniProt Q9NYL2)
inactive: volasertib -0.1 | [2] -0.067 | epoxomicin -0.03 | [3] 0.018

LOX (UniProt P28300)
inactive: [2] -0.191 | [3] -0.028 | rosiglitazone 0.072

LIN52 (UniProt Q52LA3)
inactive: [7] 0.003

MFAP3 (UniProt P55082)
inactive: epoxomicin -0.054 | [5] -0.118 | rosiglitazone 0.046 | [7] -0.008

MGRN1 isoform 2 (UniProt O60291)
inactive: volasertib -0.115 | [3] 0.071 | [4] -0.072 | rosiglitazone 0.014 | [6] -0.07

LSR isoform 3 (UniProt Q86X29)
inactive: volasertib -0.096 | [7] 0.047

IPP (UniProt Q9Y573)
inactive: rosiglitazone -0.24

MAPK11 (UniProt Q15759)
inactive: [3] -0.332 | [4] 0.025 | [6] -0.263

MAP2K5 (UniProt Q13163)
inactive: [7] 0.457

IGFBP6 (UniProt P24592)
inactive: [5] -0.186 | [7] 0.107

MAPRE3 isoform 2 (UniProt Q9UPY8)
inactive: volasertib 0.165 | [2] 0.04

MAPK7 (UniProt Q13164)
inactive: epoxomicin 0.093 | [4] -0.049 | [6] -0.125

MAP4K5 (UniProt Q9Y4K4)
inactive: volasertib -0.135 | [2] -0.004 | epoxomicin -0.014 | [3] -0.084 | [4] -0.126 | [5] -0.026 | rosiglitazone -0.005 | [6] 0.051

LDLRAP1 (UniProt Q5SW96)
inactive: [3] -0.045 | rosiglitazone -0.023

IGFBP3 isoform 2 (UniProt P17936)
inactive: volasertib -0.507 | epoxomicin -0.251 | [4] 0.075 | [5] -0.238 | [7] 0.199 | [6] -0.555

MFSD12 isoform 3 (UniProt Q6NUT3)
inactive: [1] -0.005 | [3] 0.077 | [4] -0.006 | [7] 0.075 | [6] -0.305

LRRCC1 (UniProt Q9C099)
inactive: [7] 0.281

KIF21A (UniProt H0YI78)
inactive: [3] -0.05

LYN isoform 2 (UniProt P07948)
inactive: volasertib -0.003 | [2] 0.036 | epoxomicin 0.246 | [3] 0.076 | [5] 0.007

LAPTM4B (UniProt Q86VI4)
Sequence of UniProt Q86VI4 (Q86VI4 whole entry, looked up): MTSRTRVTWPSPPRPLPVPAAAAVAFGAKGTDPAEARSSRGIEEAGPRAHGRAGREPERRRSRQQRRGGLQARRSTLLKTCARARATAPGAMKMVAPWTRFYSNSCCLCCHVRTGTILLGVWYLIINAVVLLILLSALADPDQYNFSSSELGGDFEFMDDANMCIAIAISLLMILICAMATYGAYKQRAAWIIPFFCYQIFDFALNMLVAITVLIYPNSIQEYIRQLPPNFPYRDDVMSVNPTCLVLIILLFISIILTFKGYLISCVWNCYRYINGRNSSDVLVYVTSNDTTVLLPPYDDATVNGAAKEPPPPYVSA
inactive: [1] 0.063 | [3] -0.12 | [4] 0.216 | rosiglitazone -0.024
active: [6] 0.968

MED7 (UniProt O43513)
Sequence of UniProt O43513 (O43513 whole entry, looked up): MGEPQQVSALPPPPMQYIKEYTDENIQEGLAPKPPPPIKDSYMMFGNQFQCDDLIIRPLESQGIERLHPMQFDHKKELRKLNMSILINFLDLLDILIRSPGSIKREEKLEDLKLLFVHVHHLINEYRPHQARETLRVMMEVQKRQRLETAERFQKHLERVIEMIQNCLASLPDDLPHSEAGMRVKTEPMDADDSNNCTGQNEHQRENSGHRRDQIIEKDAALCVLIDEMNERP
inactive: volasertib 0.139 | [2] -0.287 | epoxomicin 0.127 | [3] 0.015 | [5] 0.021 | rosiglitazone -0.059 | [7] -0.172

MED29 (UniProt Q9NX70)
Sequence of UniProt Q9NX70 (Q9NX70 whole entry, looked up): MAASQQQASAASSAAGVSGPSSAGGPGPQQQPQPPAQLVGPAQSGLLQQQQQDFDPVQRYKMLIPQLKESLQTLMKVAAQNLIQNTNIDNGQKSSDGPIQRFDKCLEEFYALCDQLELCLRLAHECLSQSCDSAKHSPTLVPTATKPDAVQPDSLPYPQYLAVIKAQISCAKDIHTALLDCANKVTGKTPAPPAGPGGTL
inactive: volasertib -0.115 | [2] 0.055 | [3] -0.044 | [7] -0.056

IKZF1 isoform 2 (UniProt Q13422)
inactive: [2] -0.011 | [3] -0.034 | [5] -0.043 | rosiglitazone 0.078

MAGED1 isoform 2 (UniProt Q9Y5V3)
inactive: volasertib -0.306 | [2] -0.01 | epoxomicin -0.053 | [3] 0.01 | [5] 0.012 | [7] 0.399

LEPROT (UniProt O15243)
Sequence of UniProt O15243 (O15243 whole entry, looked up): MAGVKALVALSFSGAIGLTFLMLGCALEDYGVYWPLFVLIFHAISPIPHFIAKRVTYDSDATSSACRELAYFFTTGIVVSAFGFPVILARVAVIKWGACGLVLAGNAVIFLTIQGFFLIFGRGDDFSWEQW
inactive: [1] -0.052 | epoxomicin 0.129 | [3] -0.11 | [4] 0.075 | [7] 0.117 | [6] -0.03

LSR (UniProt M0QZL9)
inactive: epoxomicin 0.076 | [5] -0.125

LUZP1 (UniProt Q86V48)
inactive: volasertib -0.021 | [2] -0.026 | epoxomicin -0.22 | [3] 0.09 | [4] 0.026 | [5] 0.035 | rosiglitazone 0.026 | [7] 0.026 | [6] -0.039

MAP4K4 isoform 6 (UniProt O95819)
inactive: [1] -0.241 | [2] 0.109 | [5] -0.083 | [7] 0.261

KIF1B isoform 3 (UniProt O60333)
inactive: [1] 0.193 | [5] -0.032

JAK3 (UniProt P52333)
Sequence of UniProt P52333 (P52333 whole entry, looked up): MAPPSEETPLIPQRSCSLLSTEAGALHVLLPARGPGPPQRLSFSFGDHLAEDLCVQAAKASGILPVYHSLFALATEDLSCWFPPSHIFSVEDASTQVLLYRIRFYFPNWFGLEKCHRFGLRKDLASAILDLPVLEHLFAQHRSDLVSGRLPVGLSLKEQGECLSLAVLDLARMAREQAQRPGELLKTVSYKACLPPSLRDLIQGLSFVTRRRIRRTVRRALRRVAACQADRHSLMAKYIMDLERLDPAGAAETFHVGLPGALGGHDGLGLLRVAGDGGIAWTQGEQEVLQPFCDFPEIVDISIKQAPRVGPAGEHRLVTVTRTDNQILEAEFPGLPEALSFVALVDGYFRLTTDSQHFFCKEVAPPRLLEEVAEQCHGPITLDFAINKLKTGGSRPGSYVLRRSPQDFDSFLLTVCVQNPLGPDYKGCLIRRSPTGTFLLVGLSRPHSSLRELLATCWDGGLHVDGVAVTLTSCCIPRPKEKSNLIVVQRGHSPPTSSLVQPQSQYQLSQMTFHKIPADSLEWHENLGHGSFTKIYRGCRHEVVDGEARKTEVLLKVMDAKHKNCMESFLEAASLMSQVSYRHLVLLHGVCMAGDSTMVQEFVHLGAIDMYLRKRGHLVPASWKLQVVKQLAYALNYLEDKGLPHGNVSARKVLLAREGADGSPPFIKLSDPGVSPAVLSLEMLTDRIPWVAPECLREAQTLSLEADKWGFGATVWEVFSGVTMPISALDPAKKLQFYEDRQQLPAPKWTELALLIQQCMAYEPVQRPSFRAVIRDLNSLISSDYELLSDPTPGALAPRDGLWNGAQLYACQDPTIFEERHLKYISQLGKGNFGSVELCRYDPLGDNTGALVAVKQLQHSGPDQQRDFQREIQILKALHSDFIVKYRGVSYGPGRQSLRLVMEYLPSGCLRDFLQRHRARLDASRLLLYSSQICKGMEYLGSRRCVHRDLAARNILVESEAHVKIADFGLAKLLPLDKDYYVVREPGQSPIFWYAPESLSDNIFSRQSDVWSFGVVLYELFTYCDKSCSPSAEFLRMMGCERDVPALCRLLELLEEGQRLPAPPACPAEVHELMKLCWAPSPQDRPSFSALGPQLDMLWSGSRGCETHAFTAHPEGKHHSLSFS
inactive: volasertib -0.075 | [2] 0.09 | epoxomicin -0.033 | [3] 0.081 | [4] 0.128 | [5] -0.042 | rosiglitazone 0.011 | [7] -0.01 | [6] 0.012

ITGA2B (UniProt P08514)
inactive: volasertib 0.134 | [2] -0.211 | epoxomicin -0.089 | [3] -0.011 | [4] -0.173 | [5] 0.067 | [7] 0.117 | [6] -0.07

LRRFIP1 isoform 4 (UniProt Q32MZ4)
Sequence of UniProt Q32MZ4 (Q32MZ4 whole entry, looked up): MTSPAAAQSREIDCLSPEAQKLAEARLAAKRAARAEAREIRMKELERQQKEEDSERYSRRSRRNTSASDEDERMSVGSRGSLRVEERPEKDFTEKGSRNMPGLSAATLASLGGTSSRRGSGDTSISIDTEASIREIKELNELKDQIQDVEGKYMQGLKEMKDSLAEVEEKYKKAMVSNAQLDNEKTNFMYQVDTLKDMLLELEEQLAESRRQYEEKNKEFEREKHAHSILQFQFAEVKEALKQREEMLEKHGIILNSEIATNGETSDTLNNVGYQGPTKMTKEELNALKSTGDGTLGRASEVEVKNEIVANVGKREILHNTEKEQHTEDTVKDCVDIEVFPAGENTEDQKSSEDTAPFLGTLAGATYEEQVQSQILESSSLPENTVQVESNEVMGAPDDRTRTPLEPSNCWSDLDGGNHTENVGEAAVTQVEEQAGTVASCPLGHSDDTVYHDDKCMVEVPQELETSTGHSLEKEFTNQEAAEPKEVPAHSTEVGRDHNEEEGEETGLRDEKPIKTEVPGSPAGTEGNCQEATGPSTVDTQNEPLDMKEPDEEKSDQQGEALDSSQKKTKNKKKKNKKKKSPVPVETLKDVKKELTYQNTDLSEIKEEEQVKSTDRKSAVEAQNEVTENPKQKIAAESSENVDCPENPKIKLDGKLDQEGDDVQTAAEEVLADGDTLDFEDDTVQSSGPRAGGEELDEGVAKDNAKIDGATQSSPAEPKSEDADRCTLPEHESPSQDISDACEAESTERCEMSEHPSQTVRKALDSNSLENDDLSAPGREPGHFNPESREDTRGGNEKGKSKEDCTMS
inactive: epoxomicin -0.113 | [3] -0.1 | [4] 0.212 | [7] 0.105 | [6] 0.349

LMBR1 isoform 3 (UniProt Q8WVP7)
inactive: volasertib -0.452 | epoxomicin 0.26 | [3] -0.074 | [4] -0.456 | [5] 0.049 | rosiglitazone -0.037 | [7] 0.033 | [6] -0.314

IKZF1 (UniProt R9R4D9)
inactive: volasertib 0.085 | [4] -0.247 | [7] 0.229 | [6] 0.05
